From PubChem BioAssay
An excerpt weighted towards active compounds, which were near 18% of everything screened.
TDP1 cell noCPT = qHTS for Inhibitors of human tyrosyl-DNA phosphodiesterase 1 (TDP1): qHTS in cells in absence of CPT; DT40 Tdp1-/- hTDP1 cells, no CPT, ATP luminescence, 48 h; Potency, µM (top dose mostly 46.2 µM), for inactives: at the highest dose activity change, negative = growth inhibition, actives largely listed as inhibitors; 15% of 420,000 active; note: potency is the fitted concentration of half-maximal effect; nearly all actives have a fitted effect of over 55% in size
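Cells were dispensed at 400 per well, compounds added by pin tool, plates incubated ≥48 hr at 37 °C, then CellTiter-Glo added for 30 min at room temperature before luminescence reading. Line: DT40 Tdp1-/- complemented with hTDP1; camptothecin omitted.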
RORg inh = qHTS for inhibitors of ROR gamma transcriptional activity | Nuclear receptor ROR-gamma (Mus musculus), P51450 | Drosophila S2 Gal4-RORgamma UAS-luciferase reporter, 20 h | Potency, µM (doses to about 53.6 µM), for the others: top-dose activity change, negative = inhibition, usual class: inhibitors | 5.4% of 310,000 active; note: potency is the fitted concentration of half-maximal effect; nearly all actives have a fitted effect of over 60% in size
Target sequence (P51450 whole entry, looked up, the tested form may be a part): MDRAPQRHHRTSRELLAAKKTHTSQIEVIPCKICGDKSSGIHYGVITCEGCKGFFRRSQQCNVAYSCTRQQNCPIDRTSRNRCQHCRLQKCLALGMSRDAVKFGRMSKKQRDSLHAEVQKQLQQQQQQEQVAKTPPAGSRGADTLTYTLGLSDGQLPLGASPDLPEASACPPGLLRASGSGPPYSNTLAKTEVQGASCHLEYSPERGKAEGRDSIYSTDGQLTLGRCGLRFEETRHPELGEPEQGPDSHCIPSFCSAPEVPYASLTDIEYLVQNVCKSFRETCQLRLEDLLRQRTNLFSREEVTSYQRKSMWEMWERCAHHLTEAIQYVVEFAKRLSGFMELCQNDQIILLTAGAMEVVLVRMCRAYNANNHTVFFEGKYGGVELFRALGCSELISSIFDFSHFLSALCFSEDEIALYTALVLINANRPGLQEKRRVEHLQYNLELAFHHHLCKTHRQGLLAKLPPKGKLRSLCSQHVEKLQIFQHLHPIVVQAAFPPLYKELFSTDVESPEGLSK
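Drosophila Schneider cells stably carrying a metallothionein-driven Gal4 DBD–ROR gamma fusion and a UAS-Photinus luciferase reporter were exposed to compound for 1 hr, then induced with copper sulfate (700 uM final) for 20 hr at ambient temperature before luminescence reading.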
TDP1 cell CPT = qHTS for Inhibitors of human tyrosyl-DNA phosphodiesterase 1 (TDP1): qHTS in cells in presence of CPT; chicken DT40 Tdp1-/-;hTDP1 cells + 20 nM CPT, ATP luminescence, 48 h; Potency, µM (titrated, usually from 46.2 µM), without a hit: at the top dose activity change, negative = growth inhibition, actives largely listed as inhibitors; 12% of 420,000 active; AID 686979, 2013; note: potency is the fitted concentration of half-maximal effect; nearly all actives have a fitted effect of over 55% in size
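Cell growth measured by CellTiter-Glo luminescence after a minimum 48 h, 37 C compound exposure with 20 nM CPT in Tdp1-knockout DT40 cells stably expressing hTDP1, seeded 400/well; qHTS titration format.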
LDHA inh = qHTS assay for inhibitors of human lactate dehydrogenase; L-lactate dehydrogenase A chain (Homo sapiens), P00338; purified LDHA, NADH/diaphorase-resazurin fluorescence; stronger effect = lower value; activity change, % (values are at about 110 or 230 µM); 0.15% of 480,000 active; in the data active = activity change below about -30%; inconclusive = mostly about -25% to -30%;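 note: plate controls were DMSO wells for no effect and wells without enzyme for full effect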
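LDH5 2 nM; NADH 0.06 mM, pyruvate 0.2 mM; 200 mM Tris pH 7.4, EDTA, Tween-20; 5 min RT. Detection: diaphorase 0.133 mg/mL + resazurin 37 µM, fluorescence ex540/em590 at 0 and 20 min; normalized to enzyme-free and DMSO wells.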
VP16 counter = VP16 counterscreen qHTS for inhibitors of ROR gamma transcriptional activity; Drosophila S2 Gal4-VP16 UAS-luciferase, luminescence, 20 h; Potency, µM (doses to about 53.6 µM), for inactives: at the highest dose activity, negative = inhibition, hits mostly inhibitors; 3.5% of 310,000 active; AID 2546, 2010;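 note: Gal4-VP16 expression switched on by copper sulfate through the metallothionein promoter; potency is the fitted concentration of half-maximal effect; nearly all actives have a fitted effect of over 50% in size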
IL-1B inflam inh = qHTS for Inhibitors of Inflammasome Signaling: IL-1-beta AlphaLISA Primary Screen | activity change, % at 57.5 µM | 4.7% of 360,000 active | THP-1 LPS/ATP IL-1B secretion, AlphaLISA, 16 h; stronger effect = lower value; in the data active = activity change below about -50%; inconclusive = mostly about -30% to -49%
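Secreted IL-1B measured by AlphaLISA bead assay after 16 h compound exposure of THP-1 cells; compounds (final up to 57.5 uM) added 1 h before LPS (250 ng/mL) and ATP (1.25 mM) stimulation; lower signal means less secretion.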
Numbers without * were called inactive; i = inactive; ? = inconclusive; . = no result shown. Unless noted, calls come from the whole dose curve; as a rule, active = well fitted curve in the direction sought with a large enough effect; inconclusive = small, poorly fitted or top-dose-only effect, or another doubt; inactive = no such curve, though single readings can be large; an effect the other way counts as inactive or inconclusive. Unless noted, % is set by controls: 0 for no effect and ±100 for the full control effect.

SMILES	TDP1 cell noCPT	RORg inh	TDP1 cell CPT	LDHA inh	VP16 counter	IL-1B inflam inh
CC(C)(C)c1ccc(Nc2ccc(C(C)(C)C)cc2)cc1	.	.	.	4	.	.
CCOC(=O)c1c(CN(CC)CC)n(C)c2cc(Br)c(O)cc12	?	7%	-11%	-3	-8%	-5
Cc1ccccc1N1CCN(C2CCCN(C(=O)c3ccc(Cl)s3)C2)CC1 (stereo not given)	?	17%	?	-5	-5%	-11
CC(=O)Oc1[nH]c(=O)c2cccc3c2c1CCC3	29µM*	.	?	?	.	-11
CN1CCN(c2ncnc3ccc(-c4cccnc4)cc23)CC1	?	17%	16µM*	.	-4%	.
Cc1cccc(CNc2nc3ccccc3nc2C)c1	.	.	.	-3	.	.
Cc1cc(NC(=O)COC(=O)C2(c3ccc(Cl)cc3)CCC2)no1	.	.	.	9	.	.
Cc1nc(N2CCN(Cc3ccccc3)CC2)nc2c1C(=O)CCC2	16µM*	?	23µM*	1	-8%	-11
O=C(COC(=O)c1cnccn1)c1ccc([N+](=O)[O-])cc1	?	28%	23µM*	7	20%	-54*
CCC(=O)N1CCCC(C(=O)c2ccc(-c3ccccc3)cc2)C1 (stereo not given)	?	?	?	-5	-9%	-68*
COc1ccc(-c2cn(-c3cccc(C)c3)c(=O)[nH]2)cc1OC	?	42%	?	3	-6%	-13
Cc1onc(-c2ccccc2Cl)c1C(=O)Nc1nnc(-c2cccc([N+](=O)[O-])c2)s1	?	-1%	?	-1	-5%	46
CCNC(=O)NC(=O)COC(=O)c1cc(C)nc2ccccc12	.	.	.	5	.	.
S=c1[nH]nc(-c2cccc(Cl)c2)n1Cc1ccccc1	-12%	2.5µM*	0%	-6	2.5µM*	2
COc1ccc(CC(N)c2csc(NC(=O)c3cc(C(C)(C)C)nn3Cc3ccccc3)n2)cc1 (stereo not given)	4.6µM*	.	5.8µM*	-3	.	-78*
CCOc1ccc(C2CC(=O)c3c([nH]c(C(=O)OCC4CCCCC4)c3C)C2)cc1 (stereo not given)	18µM*	.	?	-1	.	.
Cn1c(-c2ccc(F)cc2)cnc1NCc1ccc(F)cc1F	?	-35%	-4%	-21	3%	9
CCCC1=[N+](CC(=O)c2ccccc2)CCn2cccc21	26µM*	-8%	23µM*	3	-3%	i
CCN(CC)CCSc1nnc2c3ccccc3n(Cc3ccccc3)c2n1	16µM*	-43%	23µM*	-3	-10%	-15
COC(=O)c1nc(NNC(=O)c2ccccc2)sc1-c1ccccc1	7%	14µM*	11%	-11	-26%	-14
Cc1ccccc1/[N+]([O-])=C/c1ccco1	.	.	.	-1	.	.
O=C(c1cnc(N2CCOCC2)c2ccccc12)N1CCN(c2ccc(F)cc2)CC1	?	.	15µM*	0	.	.
COc1cccc(-c2ccc3nnc(SCC(=O)N4CCCc5ccccc54)n3n2)c1	.	.	.	8	.	.
COc1ccc(CCNC(=O)CSc2cn(CCNC(=O)c3ccccc3F)c3ccccc23)cc1OC	?	.	?	0	.	.
CCC1(CC)NC(=O)N(CC(=O)Nc2cccc3cccnc23)C1=O	.	.	.	-3	.	.
SMILES	TDP1 cell noCPT	RORg inh	TDP1 cell CPT	LDHA inh	VP16 counter	IL-1B inflam inh
COc1ccccc1Nc1nnc(SCC(=O)Nc2nc(-c3ccc(F)cc3)cs2)s1	13µM*	?	15µM*	0	-17%	93
Cc1ccc(NC(=O)CN2C(=O)CSc3ccc(S(=O)(=O)N(C)C)cc32)cc1C	?	.	16µM*	-12	.	.
CCC(CC)NC(=O)CON=C1c2ccccc2-c2ccccc21	16µM*	-28%	21µM*	-6	-21%	-16
CCN1CCN(CCOc2ccc3cc(-c4ccc(OC)cc4)c(=O)oc3c2)CC1	.	.	.	-1	.	.
COCCN(Cc1ccc(C)cc1)Cc1cc(=O)n2c3c(sc2n1)CCCC3	.	.	.	0	.	.
COc1cccc(CNc2nc3cc(-c4ccccc4CO)sc3c(=O)n2C)c1	?	.	18µM*	-1	.	-10
CCNc1ncc2nc(-c3ccccc3)c(=O)n(-c3ccc(OC)cc3)c2n1	0.52µM*	-4%	7.3µM*	.	5%	.
O=C(NC1CCCCC1)c1ccc2c(c1)sc1nc(-c3ccccc3)cn12	10µM*	.	?	1	.	.
O=C(NNC(=O)c1ccc(NC(=O)C2CCCCC2)cc1)c1ccc(F)cc1	.	.	.	9	.	.
O=C(CC(=O)c1ccccc1O)c1cccc(F)c1	4.1µM*	7.1µM*	6.5µM*	-2	?	28
S=C(NCCc1ccccc1)Nc1nccs1	15µM*	.	?	-15	.	17
CC(C)c1ccccc1NC(=O)c1nn(C)c(=O)c2ccccc12	.	.	.	-13	.	.
CCCC(=O)Nc1cc(OC)c(NC(=S)Nc2cccc(C)c2)cc1OC	-24%	.	?	9	.	0
CC(=O)c1ccc(NC(=S)N2CCN(c3cccc(Cl)c3)CC2)cc1	?	-41%	?	-10	?	-24
COC(=O)C1CCCN1S(=O)(=O)c1ccc(F)cc1Cl (stereo not given)	.	.	.	-2	.	.
O=C(Cc1ccccc1)NCCC1=CCCCC1	21%	18%	2%	-5	-6%	5
Cc1ccc(NC(=O)CN2C(=O)N/C(=C\c3cccn3-c3ccc(-c4nn[nH]n4)cc3)C2=O)cc1	.	.	.	-15	.	.
COC(=O)c1cn(CC(=O)Nc2cccc(C(C)=O)c2)c2ccccc12	.	.	.	0	.	.
COc1ccc(CNC(=O)Cc2c(C)c3c(OC)cc(C)cc3oc2=O)cc1OC	.	.	.	8	.	.
O=C(O)CSc1nnc(NC(=O)c2ccc3c(c2)OCO3)s1	-1%	13µM*	7%	-8	13µM*	34
Cc1cc(C(=O)CSc2nc(N)cc(=O)[nH]2)c(C)n1CC1CCCO1 (stereo not given)	18µM*	.	16µM*	-5	.	15
CC(=O)N1CCc2c(sc3c2c(=O)n(CCc2ccccc2)c(=O)n3Cc2cccc(C)c2)C1	16µM*	.	15µM*	-2	.	.
